From PubChem BioAssay (NCI) come the findings set out here.

A short description of assay [1]: NCI Yeast Anticancer Drug Screen. Data for the rad50 strain (AID 155).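 Further: 0% = growth of vehicle-only cultures of the same strain.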 To be noted: S. cerevisiae rad50 strain growth inhibition, active compounds read high. In a few lines:
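Genetically altered yeast (DNA repair pathway); compound treatment; growth inhibition vs vehicle ctrl.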

A short description of assay [2]: NCI Yeast Anticancer Drug Screen. Data for the mec2-1 strain (AID 157). To be noted: S. cerevisiae mec2-1 strain, active compounds read high. In a few lines: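 Readout is yeast growth inhibition, normalised to vehicle-treated controls, in the mec2-1 strain exposed to compound.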
A short description of assay [3]: NCI Yeast Anticancer Drug Screen. Data for the sgs1 mgt1 strain (AID 161).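 Further: 0% = growth of cultures given vehicle only.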 The following applies: S. cerevisiae sgs1 mgt1 strain, active compounds read high. The procedure, abridged: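 Percent growth inhibition was derived by comparing compound-exposed mutant yeast with vehicle-exposed cultures. The strain carries alterations in DNA damage repair.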
Assay [4] in a line: NCI Yeast Anticancer Drug Screen. Data for the bub3 strain (AID 167). To be noted: S. cerevisiae bub3 mutant strain, active compounds read high. In a few lines: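 Yeast carrying a defined mutation is treated with each compound, and growth is compared with that of vehicle-exposed cells to give inhibition.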
Assay [5] in a line: NCI Yeast Anticancer Drug Screen. Data for the mlh1 rad18 strain (AID 175). The following applies: S. cerevisiae mlh1 rad18 strain growth inhibition, active compounds read high. In a few lines:
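Test agents were incubated with a yeast strain of defined genotype (DNA damage repair defect). Inhibition of growth was derived by comparison with vehicle-exposed cultures.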

Assay [6] is described as follows: NCI Yeast Anticancer Drug Screen. Data for the cln2 rad14 strain (AID 165).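 Further: 0% = growth equal to vehicle treated cultures.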 The following applies: S. cerevisiae cln2 rad14 strain, active compounds read high. In a few lines: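 Relative to vehicle controls, growth inhibition of compound-treated cln2 rad14 yeast was recorded.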
[7] abbreviates: at 5.0 µM (retest, dose inferred, filed as 0.5).
[8] abbreviates: at 50.0 µM (retest, dose inferred, filed as 5.0).

Molecules are shown by their SMILES. This is part of a sample that, as a whole, favours compounds with a hit. Of some 79,000 tested, about 15% had one in any assay. A number with no mark means an inactive call. Active and inactive are the calls of the source. No stated cut-off is given here; in the data, active means growth inhibition above about 70%; inactive means the rest.

Regarding `CCC[CH2][Sn]([CH2]CCC)([CH2]CCC)[O]C(=O)C(OC)c1ccccc1` (stereo not given), the growth inhibition in assay [1] (setting [7]) is 100% (active); in assay [1] (setting [8]), 100% (active); in assay [1] (at 50.0 µM), 90.5% (active); in assay [2] (setting [7]), 100% (active); in assay [2] (setting [8]) it was 100% (active); in assay [2] (at 50.0 µM) it was 91.3% (active). The growth inhibition in assay [3] (setting [7]) was 99% (active); in assay [3] (setting [8]), 99% (active); in assay [3] (at 50.0 µM), 91% (active); in assay [4] (setting [7]) it was 99% (active); in assay [4] (setting [8]) it was 99% (active); in assay [4] (at 50.0 µM), 88.7% (active). Also, the values for the growth inhibition in assay [5] (setting [7]), in assay [5] (setting [8]) and in assay [5] (at 50.0 µM) were 100% (active), 100% (active) and 89.4% (active), respectively.
On to `CC12C(=O)C=CCC1=CCC1C2CCC2(O)C(=O)OC3(C)C4CC5(C)C(COC16OC23C5C6=O)C(=O)O4` (stereo not given), for which the growth inhibition in assay [1] (setting [7]) is 11%; in assay [1] (setting [8]) it was 51%; in assay [1] (at 50.0 µM), 78.8% (active); in assay [2] (setting [7]), 24%; in assay [2] (setting [8]) it was 35%; in assay [2] (at 50.0 µM), 55.7%. For the same compound, the growth inhibition in assay [6] (setting [7]) is 3%; in assay [6] (setting [8]) it was 18%; in assay [6] (at 50.0 µM), 30.4%; in assay [4] (setting [7]) it was 14%; in assay [4] (setting [8]), 56%; in assay [4] (at 50.0 µM), 69.6%. In addition, the growth inhibition in assay [5] (setting [7]) is 32%; in assay [5] (setting [8]) it was 64%; in assay [5] (at 50.0 µM), 62.5%.
Turning to `CCOc1c(Br)cc(/C=C(\C)[N+](=O)[O-])cc1OC`, the growth inhibition in assay [1] (setting [7]) is 2%; in assay [1] (setting [8]), 7%; in assay [1] (at 50.0 µM), 61.9%; in assay [2] (setting [7]), -1%; in assay [2] (setting [8]), 9%; in assay [2] (at 50.0 µM), 78.5% (active). Further, the growth inhibition was -1% in assay [6] (setting [7]); -3% in assay [6] (setting [8]); 93.4% (active) in assay [6] (at 50.0 µM); -4% in assay [4] (setting [7]); 2% in assay [4] (setting [8]); 72.5% (active) in assay [4] (at 50.0 µM). Besides, the growth inhibition in assay [5] (setting [7]) is -5%; in assay [5] (setting [8]) it was 4%; in assay [5] (at 50.0 µM) it was 79.7% (active).
As to `O=C(CBr)Nc1ccccc1`, the growth inhibition in assay [1] (setting [7]) was 40%; in assay [1] (setting [8]), 99% (active); in assay [1] (at 50.0 µM), 97% (active); in assay [2] (setting [7]) it was 22%; in assay [2] (setting [8]), 99% (active); in assay [2] (at 50.0 µM) it was 98.9% (active). Further, the growth inhibition in assay [6] (setting [7]) was 25%; in assay [6] (setting [8]) it was 99% (active); in assay [6] (at 50.0 µM), 97.3% (active); in assay [4] (setting [7]) it was 74% (active); in assay [4] (setting [8]) it was 99% (active); in assay [4] (at 50.0 µM) it was 97.1% (active). Also, the growth inhibition in assay [5] (setting [7]) was 48%; in assay [5] (setting [8]), 100% (active); in assay [5] (at 50.0 µM), 97.8% (active).
`COC(=O)C1c2c(C)cc3n2C(C=CC3)C1C(=O)OC` (stereo not given): the growth inhibition in assay [1] (setting [7]) is 7%; in assay [1] (setting [8]) it was 69%; in assay [1] (at 50.0 µM), 13.2%; in assay [2] (setting [7]), 36%; in assay [2] (setting [8]), 96% (active); in assay [2] (at 50.0 µM), 19.1%. Besides, the growth inhibition is -6% in assay [3] (setting [7]); 24% in assay [3] (setting [8]); 4.95% in assay [3] (at 50.0 µM); 64% in assay [4] (setting [7]); 92% (active) in assay [4] (setting [8]); -10.2% in assay [4] (at 50.0 µM). Besides, the growth inhibition in assay [5] (setting [7]) was -9%; in assay [5] (setting [8]), 54%; in assay [5] (at 50.0 µM) it was -3.5%.
Turning to `S=C=NC/C(Cl)=C/Cl`, the growth inhibition in assay [1] (setting [7]) was 43%; in assay [1] (setting [8]), 48%; in assay [1] (at 50.0 µM) it was 71.9% (active); in assay [2] (setting [7]), 49%; in assay [2] (setting [8]), 45%; in assay [2] (at 50.0 µM) it was 53.5%. Besides, the growth inhibition is 14% in assay [3] (setting [7]); 89% (active) in assay [3] (setting [8]); 72.5% (active) in assay [3] (at 50.0 µM); 35% in assay [4] (setting [7]); 91% (active) in assay [4] (setting [8]); 69.2% in assay [4] (at 50.0 µM). Besides, the values for the growth inhibition in assay [5] (setting [7]), in assay [5] (setting [8]) and in assay [5] (at 50.0 µM) were 38%, 46% and 70.5% (active), respectively.
Regarding `O=C(O)C1CC2c3ccccc3C1([N+](=O)[O-])c1ccccc12` (stereo not given), the growth inhibition in assay [1] (setting [7]) was 0%; in assay [1] (setting [8]), 8%; in assay [1] (at 50.0 µM), 14.2%; in assay [2] (setting [7]), -1%; in assay [2] (setting [8]), 4%; in assay [2] (at 50.0 µM), 1.45%. The growth inhibition in assay [6] (setting [7]) is -3%; in assay [6] (setting [8]), 15%; in assay [6] (at 50.0 µM) it was 41%; in assay [4] (setting [7]), 2%; in assay [4] (setting [8]), 6%; in assay [4] (at 50.0 µM), 3.5%. The values for the growth inhibition in assay [5] (setting [7]), in assay [5] (setting [8]) and in assay [5] (at 50.0 µM) were 0%, 8% and 21.1%, respectively.
Take `O=C([CH-]C(=O)c1ccccc1)c1ccccc1.O=C([CH-]C(=O)c1ccccc1)c1ccccc1.[La+3].[OH-].[OH3+]`: the growth inhibition in assay [1] (setting [7]) was 24%; in assay [1] (setting [8]), 24%; in assay [1] (at 50.0 µM), 92% (active); in assay [2] (setting [7]), 23%; in assay [2] (setting [8]) it was 23%; in assay [2] (at 50.0 µM), 93.5% (active). The growth inhibition in assay [3] (setting [7]) is 27%; in assay [3] (setting [8]), 27%; in assay [3] (at 50.0 µM), 93.7% (active); in assay [4] (setting [7]), 37%; in assay [4] (setting [8]), 37%; in assay [4] (at 50.0 µM), 91.2% (active). For the same compound, the figures for the growth inhibition in assay [5] (setting [7]), in assay [5] (setting [8]) and in assay [5] (at 50.0 µM) were 25%, 25% and 88.2% (active), respectively.
Consider `O=[As]c1ccc(O)c(O)c1` (stereo not given), for which the growth inhibition in assay [1] (setting [7]) was 11%; in assay [1] (setting [8]), 99% (active); in assay [1] (at 50.0 µM), 97% (active); in assay [2] (setting [7]), -4%; in assay [2] (setting [8]) it was 100% (active); in assay [2] (at 50.0 µM), 99.4% (active). The growth inhibition is -9% in assay [6] (setting [7]); 99% (active) in assay [6] (setting [8]); 98.8% (active) in assay [6] (at 50.0 µM); 22% in assay [4] (setting [7]); 99% (active) in assay [4] (setting [8]); 99.2% (active) in assay [4] (at 50.0 µM). Further, the growth inhibition is 6% in assay [5] (setting [7]), 99% (active) in assay [5] (setting [8]) and 99.3% (active) in assay [5] (at 50.0 µM).
For `O=C([CH-]C(=O)c1ccccc1)c1ccccc1.O=C([CH-]C(=O)c1ccccc1)c1ccccc1.[CH2-]CCC.[CH2-]CCC.[Sn+4]`, the growth inhibition was 83% (active) in assay [1] (setting [7]); 98% (active) in assay [1] (setting [8]); 90.3% (active) in assay [1] (at 50.0 µM); 91% (active) in assay [2] (setting [7]); 99% (active) in assay [2] (setting [8]); 93.2% (active) in assay [2] (at 50.0 µM). Besides, the growth inhibition in assay [3] (setting [7]) was 86% (active); in assay [3] (setting [8]), 58%; in assay [3] (at 50.0 µM), 93% (active); in assay [4] (setting [7]), 90% (active); in assay [4] (setting [8]), 93% (active); in assay [4] (at 50.0 µM), 91.8% (active). Further, the growth inhibition was 92% (active) in assay [5] (setting [7]), 99% (active) in assay [5] (setting [8]) and 90% (active) in assay [5] (at 50.0 µM).
